About 83,000 compounds went through this panel and 20% of them were active in at least one assay; those are over-represented in the sample as a whole.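 A percent growth of 40 corresponds to 60% growth inhibition; 0 means no net growth; -100 means all cells died. Active threshold: below 10.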 The source made the active and inactive calls.

Data on four compounds can be found in PubChem BioAssay (NCI).

Test systems include NCI-H23 lung; NCI-H322M lung; HOP-62 NSCLC; NCI-H460 lung; HOP-92 NSCLC; A549/ATCC NSCLC; 786-0 renal; COLO 205 colon; DU-145 prostate; K-562 leukemia; MALME-3M melanoma; MDA-MB-231 breast; RXF 393 renal; SF-268 CNS; SF-295 CNS; SF-539 CNS; M14 melanoma; HCT-15 colon; NCI-H522 lung; UACC-257 melanoma.
Experiment in all cases: NCI-60 one-dose screen, 48 h (100 = growth as untreated, 0 = no growth, -100 = all killed)
Common to all, as to conditions: 10 µM

On to `N#C/C(=C1C=C/C(=N\O)C(Cl)=C\1)c1ccccc1`, for which the growth in the experiment with NCI-H23 lung is 82.8% (inactive); in the experiment on NCI-H322M lung, 55.3% (inactive); in the experiment on HOP-62 NSCLC it was 33.2% (inactive); in the experiment with NCI-H460 lung it was 14.3% (inactive); with HOP-92 NSCLC it was 38.3% (inactive); in the experiment on A549/ATCC NSCLC, 31.2% (inactive). Further, the growth in the experiment with 786-0 renal is 43% (inactive); with COLO 205 colon, 38.3% (inactive); with DU-145 prostate, 40.2% (inactive); in the experiment with K-562 leukemia, 20.9% (inactive); in the experiment on MALME-3M melanoma it was 58.7% (inactive); with MDA-MB-231 breast, 20.6% (inactive). The growth in the experiment with RXF 393 renal was 43.9% (inactive); in the experiment with SF-268 CNS, 27% (inactive); with SF-295 CNS, -32.2% (active); in the experiment with SF-539 CNS, 2.46% (active); in the experiment on M14 melanoma, 46% (inactive); with HCT-15 colon, 22.2% (inactive).
On to `BrC/C=C/C[P+](c1ccccc1)(c1ccccc1)c1ccccc1`, for which the growth was 84.2% (inactive) with NCI-H23 lung; 96.5% (inactive) in the experiment on NCI-H322M lung; 27.4% (inactive) in the experiment with HOP-62 NSCLC; 57.4% (inactive) in the experiment on NCI-H460 lung; 60.4% (inactive) in the experiment on HOP-92 NSCLC; 40% (inactive) with NCI-H522 lung. The growth in the experiment on A549/ATCC NSCLC was 44% (inactive); in the experiment with 786-0 renal, 46.2% (inactive); in the experiment with COLO 205 colon, 16.5% (inactive); in the experiment on DU-145 prostate it was 39.7% (inactive); with K-562 leukemia it was 17.5% (inactive); in the experiment with MALME-3M melanoma it was 60.6% (inactive). The growth in the experiment with MDA-MB-231 breast is 77.4% (inactive); with RXF 393 renal, 81.8% (inactive); with SF-268 CNS, 58.7% (inactive); with SF-295 CNS it was 38.2% (inactive); in the experiment with SF-539 CNS, 10% (inactive); in the experiment on UACC-257 melanoma, 47.9% (inactive). Further, the growth with M14 melanoma was 49.9% (inactive); in the experiment with HCT-15 colon, 37.3% (inactive).
Take `Cc1cc(NCCCN(C)C)c2ccc3c(ccc4c(NCCCN(C)C)cc(C)nc43)c2n1`: the growth is -45.2% (active) in the experiment on NCI-H23 lung; -40.7% (active) in the experiment with NCI-H322M lung; -22.3% (active) with HOP-62 NSCLC; -77.7% (active) in the experiment with NCI-H460 lung; -51.2% (active) in the experiment with HOP-92 NSCLC; -72.8% (active) with NCI-H522 lung. In addition, the growth in the experiment on A549/ATCC NSCLC is -22.4% (active); in the experiment on 786-0 renal it was -35.2% (active); in the experiment on COLO 205 colon it was -82.8% (active); with DU-145 prostate, -92.6% (active); with K-562 leukemia, -52.9% (active); with MALME-3M melanoma it was -89.2% (active). Besides, the growth in the experiment with MDA-MB-231 breast is -77.4% (active); in the experiment on RXF 393 renal it was -83.4% (active); in the experiment with SF-268 CNS it was -86.1% (active); in the experiment with SF-295 CNS, -76.2% (active); with SF-539 CNS, -96% (active); in the experiment with UACC-257 melanoma, -51.6% (active). Besides, the growth with M14 melanoma was -82.9% (active); with HCT-15 colon, -34.6% (active).
For `CSc1ccc2c(c1)C(N1CCN(C)CC1)Cc1ccccc1S2` (stereo not drawn), the growth is 56% (inactive) in the experiment with NCI-H23 lung; 29% (inactive) in the experiment on NCI-H460 lung; 5.58% (active) in the experiment with HOP-92 NSCLC; 52.7% (inactive) with A549/ATCC NSCLC; 53.6% (inactive) in the experiment on 786-0 renal; -75.1% (active) in the experiment on COLO 205 colon. Besides, the growth was 34% (inactive) with DU-145 prostate; -46.6% (active) in the experiment on MALME-3M melanoma; -11.6% (active) in the experiment with MDA-MB-231 breast; 25.1% (inactive) in the experiment with RXF 393 renal; 36.7% (inactive) in the experiment with SF-268 CNS; 44.1% (inactive) in the experiment on SF-295 CNS. Besides, the growth in the experiment with SF-539 CNS was 60.1% (inactive); in the experiment with UACC-257 melanoma, -61.6% (active); with HCT-15 colon, 10.3% (inactive).
